Screens (PubChem BioAssay)
IL1B secr inh: qHTS for Inhibitors of Inflammasome Signaling: IL-1-beta AlphaLISA Primary Screen; hit rate 4.7% among 360,000; activity change, % at 57.5 µM; THP-1 LPS/ATP IL-1B secretion, AlphaLISA, 16 h; hits give low values; AID 743279, 2014; in the data active = activity change below about -50%; inconclusive = mostly about -30% to -49%; also: % is scaled to controls: 0 for no effect and ±100 for the full control effect
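Secreted IL-1B measured by AlphaLISA bead assay after 16 h compound exposure of THP-1 cells; compounds (final up to 57.5 uM) added 1 h before LPS (250 ng/mL) and ATP (1.25 mM) stimulation; lower signal means less secretion.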
HepG2 tox: qHTS for Inhibitors of TGF-b: Cytotox Counterscreen; Potency, µM (series often up to 46.1 µM), for inactives: at the top dose activity change, negative = cytotoxicity, hits mostly cytotoxic; hit rate 0.76% among 410,000; HepG2 CAGA-GFP viability, ATP luminescence, 18 h; also: potency is read from the fitted curve at half-maximal effect
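HepG2 CAGA-GFP cells (1000/well, DMEM with 1% FBS) received compound, then TGF-beta at 500 pg/mL final, and were incubated 18 hours at 37 degrees C. Viability was read by CellTiter-Glo luminescence. Media-only wells were set as complete cell-killing and DMSO as no toxicity.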
ATXN2 expr inh: Primary qHTS for Inhibitors of ATXN expression | HEK-293 ATXN2-luciferase reporter, luminescence, 24 h | Potency, µM (series often up to 57 µM), for inactives: top-dose activity change, negative = inhibition, usual class: inhibitors | hit rate 0.72% among 360,000; also: potency is read from the fitted curve at half-maximal effect; % is scaled to controls: 0 for no effect and ±100 for the full control effect; nearly all actives have a fitted effect of over 55% in size
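ATXN2-luciferase reporter cells (luciferase flanked by upstream and downstream ATXN2 gene portions) were treated 24 h at 37 °C with compounds at up to 57 uM. SteadyGlo luminescence gave expression; GF-AFC fluorescence gave viability.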
TGFb SMAD3 inh: qHTS for Inhibitors of TGF-b. HepG2 CAGA-GFP TGF-b/SMAD3 reporter, GFP fluorescence, 18 h; TGF-beta stimulated, 500 pg/mL final. Potency, µM (titrated, usually from 46.1 µM), for inactives: at the top dose activity, negative = inhibition, usual class: inhibitors. hit rate 1.2% among 410,000. AID 588855, 2011; also: potency is read from the fitted curve at half-maximal effect; % is scaled to controls: 0 for no effect and ±100 for the full control effect; nearly all actives have a fitted effect of over 65% in size
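HEPG2 CAGA-GFP reporter cells (1000/well, DMEM with 1% FBS) received compounds, then recombinant TGF-beta at 500 pg/mL final for 18 hours at 37 degrees C. Per-cell GFP summed per well was normalised to unstimulated and stimulated DMSO controls before curve fitting.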
ATXN viability: Viability Counterscreen for Primary qHTS for Inhibitors of ATXN expression. AID 651635, 2014. S2 cells (HEK-293 line with an ATXN2-luciferase reporter) viability, CellTiter-Fluor protease fluorescence, 24 h. hit rate 0.49% among 400,000. Potency, µM (doses to about 56.7 µM), actives largely listed as cytotoxic; also: potency is read from the fitted curve at half-maximal effect; nearly all actives have a fitted effect of over 40% in size
An asterisk follows results filed as active; i = inactive; ? = inconclusive; / = no result given. A selection: hits, their analogues and other compounds. The true share with any hit is near 5.7%. Unless noted, calls follow the shape of the dose curve; as a rule, active = well fitted curve in the direction sought with a large enough effect; inconclusive = small, poorly fitted or top-dose-only effect, or another doubt; inactive = no such curve, though single readings can be large; an effect the other way counts as inactive or inconclusive.

SMILES | IL1B secr inh | HepG2 tox | ATXN2 expr inh | TGFb SMAD3 inh | ATXN viability
CCN1C[C@H](C)n2c(c(O)c3c(=O)n(Cc4ccc(F)c(Cl)c4)nc(C(=O)NC)c32)C1=O | / | / | -4% | / | /
CCc1ccc(NC(=O)CN(C(=O)N2CCN(CC)CC2)S(=O)(=O)c2ccc(C)cc2)cc1 | -55* | -1% | 10% | 0% | i
CC(C)(C)NC(=O)CN(Cc1ccccc1)S(=O)(=O)c1ccccc1 | -74* | 7% | -12% | -12% | i
CC(C)N(C(=O)[C@H]1C[C@H](CC(=O)NCc2ccco2)C(=O)N2CCc3c([nH]c4cc(-c5ccco5)ccc34)[C@]12C)C(C)C | ? | 0% | ? | ? | i
OCC1CCN(Cc2cn(Cc3ccccc3)nc2-c2cc3ccccc3o2)CC1 | -56* | 6% | -7% | 4% | i
O=C1c2ccccc2-c2onc3ccc(N4CCCC4)c1c23 | ? | -92% | ? | ? | 24µM*
CCOC(=O)C1CCCCN1C(=O)c1cnn(-c2nccc(-c3cc(C)sc3C)n2)c1C1CC1 (centres undefined) | / | / | / | / | i
CCc1cccc(-n2nnc(-c3nc(-c4ccccc4Cl)no3)c2N)c1 | / | 2% | / | 2% | /
c1cncc(-c2nc(N3CCOCC3)c3c4c(sc3n2)CCC4)c1 | 0 | 2% | ? | -9% | /
C#CCOCCOCCOCCNc1nc(N2CCN(C(=O)CCCCCCCCCCNC(=O)Cn3cc(C[C@@H](C)O)nn3)CC2)nc(N2CCN(C(=O)CCCCCCCCCCNC(=O)[C@@H]([C@H](C)CC)n3cc(CCCCCN)nn3)CC2)n1 | -105* | -113% | 20µM* | 10µM* | /
COC(=O)c1cc(NS(=O)(=O)c2ccc(N3CCOCC3)c(N)c2)cc(C(=O)OC)c1 | -54* | -7% | -4% | -16% | i
CC(=O)OCCCNc1cc(Sc2ccc(C)cc2)c2nonc2c1[N+](=O)[O-] | -51* | -27% | -62% | -5% | ?
CC12CCC=CC1C(c1ccc(F)c(Br)c1)N(Cc1ccccc1)C2=O (centres undefined) | / | -23% | / | ? | /
NC(Cc1ccccc1)c1csc(Nc2ccc(C(F)(F)F)cn2)n1 (centres undefined) | -53* | -84% | ? | ? | i
C=CCNC(=O)/C(C#N)=C/c1c(N(Cc2ccccc2)Cc2ccccc2)nc2ccccn2c1=O | -53* | -15% | -26% | 0% | ?
CCOc1ccc(CNCc2cccnc2)cc1 | 10 | -15% | 2% | -1% | i
COC(=O)/C=C1\SC(=Nc2ccccc2)NC1=O | -65* | 9% | -4% | 12% | i
COc1ccc(OC)c(NC(=O)c2cc3n(n2)C(C(F)(F)F)CC(c2ccc4c(c2)OCO4)N3)c1 (centres undefined) | -61* | -35% | ? | 12% | i
CCc1cc2c(COC(=O)c3cc(S(=O)(=O)N4CCOCC4)ccc3F)cc(=O)oc2cc1O | -77* | -1% | ? | 1% | /
O=C(C=Cc1ccc(/C=C/C(=O)Nc2ccc(C3=NCCN3)cc2)cc1)Nc1ccc(C2=NCCN2)cc1 | / | / | 2% | / | /
O=C(CSc1nnc(NC(=O)NC2CCCCC2)s1)Nc1ccccc1F | / | -20% | / | ? | /
Cc1ccc(O)c2ncccc12 | / | / | 16µM* | / | ?
CN(CC(=O)Nc1ccc(Cl)c(C(F)(F)F)c1)C(=O)COc1cccc2cccnc12 | -7 | -27% | / | -5% | i
CCC1CN(C(=O)N2CCC(C(=O)N3CCN(c4ccccc4F)CC3)CC2)c2ccccc2O1 (centres undefined) | / | -16% | / | ? | /
CCOc1cc(C=O)ccc1OCC(N)=O | 7 | 6% | / | 17% | i
SMILES | IL1B secr inh | HepG2 tox | ATXN2 expr inh | TGFb SMAD3 inh | ATXN viability
COc1ccc(C(=O)N2CCNC(=O)C2CC(=O)Nc2cc(Cl)ccc2OC)cc1 (centres undefined) | -15 | 9% | -1% | 4% | i
N#C/C(=C/c1ccc(CNC(=O)C(=O)Nc2cc(Cl)cc(Cl)c2)o1)C(=O)NCc1cccnc1 | 10 | 8% | -13% | 0% | i
O=C(c1cnsn1)N1CCOc2ccc(C(O)C(c3ccccc3)c3ccccc3)cc2C1 (centres undefined) | / | / | / | / | i
COC(=O)[C@@H](Cc1ccccc1)NC(=O)NCCc1c[nH]c2ccccc12 | -98* | -50% | ? | ? | i
CCC1CN(CC(=O)NC(C)c2cn(C)nc2C)Cc2cc(OC)ccc2O1 (centres undefined) | / | / | / | / | i
CCOC(=O)C1(CCCc2ccccc2)CCN(Cc2cn(CC)nc2C)CC1 | -77* | -32% | -36% | -29% | i
COc1ccccc1/C=C/C1(C(=O)NC2CCCC2)CC(=O)N1c1ccc(C)cc1 (centres undefined) | -12 | -13% | ? | ? | ?
COc1ccc(O)c(C(=O)N2CCC3(CC2)c2ccccc2[C@@H](NC(=O)c2ccccn2)[C@@H]3OC)c1 | / | / | / | / | i
Cn1nc(C(=O)Nc2cc(Cl)ccc2N2CCCC2)c2ccccc2c1=O | 30 | -4% | -10% | -18% | i
c1ccc(CC2CCN(c3ncnc4sccc34)CC2)cc1 | -51* | -36% | ? | ? | i
CCc1ccccc1NC(=O)c1sc(-n2nc(C)c(Cc3ccc4c(c3)OCO4)c2C)nc1C | / | 5% | 11% | 13% | i
CN1CCN2c3ccccc3CC3(C(=O)OC(C)(C)OC3=O)C2C1 (centres undefined) | / | -18% | / | -2% | /
COc1cc(/C=C/C(=O)N2CCC=CC2=O)cc(OC)c1OC | -103* | -90% | 10µM* | ? | 10µM*
COc1ccc(/C=N/OCC(=O)OCC(=O)N(C)c2ccccc2)cc1 | 9 | -4% | 1% | ? | i
Cc1ccc(C(=O)Cn2nnc(-c3cccs3)n2)cc1 | -12 | 2% | 2% | 4% | i
N#CC1=C(N)Oc2c(O)cc3ccccc3c2C1c1ccsc1 (centres undefined) | -86* | -22% | ? | ? | i
CCOc1ccc2nc(N/C(N)=N/C(=S)Nc3ccc(OC)cc3)nc(C)c2c1 | ? | 9% | ? | -11% | ?
COC(=O)c1sccc1S(=O)(=O)N(CC(=O)Nc1ccc(C)cc1)c1ccccc1 | / | -10% | 16% | -24% | i
CCc1ccc(C(=O)/C=C/c2ccc([N+](=O)[O-])o2)cc1 | -112* | -59% | ? | ? | ?
CCOC(=O)c1ccc(NC(=O)c2sc3nc4n(c(=O)c3c2C)CCC4)cc1 | -52* | -27% | -23% | -16% | i
CC1=Nc2cc(C(=O)NCCc3ccccc3)ccc2Sc2c(C)ccc(C)c21 | / | -19% | -18% | 6.3µM* | ?
